# Reference: PubChem BioAssay (Tox21)
# Results filed as inconclusive are left out. A call without a number means that no potency is given here. Active and inactive are the calls of the source. Calls follow the shape of the dose curve; as a rule, active = well fitted cell-killing curve with a large enough effect in the repeat runs; inconclusive = weak or mixed curves, or effect the other way; inactive = no such curve, though single readings can be large or run the other way. Positions of bridges follow the written chain, without caps; N, C: chain ends. Non-standard residues stand in square brackets, D forms with d. Residues, ends and D or L forms follow the SMILES beside them. hArg = N=C(N)NCCCC[C@H](N)C(=O)O; Mpa = O=C(O)CCS
# Experiment: qHTS assay for identifying genotoxic compounds that show differential cytotoxicity against isogenic chicken DT40 cell lines with known DNA damage response pathways - Rev3 mutant cell line (AID 743014); also: nearly all actives have a fitted effect of over 55% in size
# Conditions: chicken DT40 Rev3-/- viability, CellTiter-Glo, 40 h; series mostly up to 68.4 µM
# Source text: National Center for Advancing Translational Sciences [NCATS]
# NIH Chemical Genomics Center [NCGC]
# U.S. Environmental Protection Agency [EPA]
# National Institutes of Environmental Health Sciences [NIEHS]
# National Toxicology Program [NTP]
# U.S. Food and Drug Administration [FDA]
# DNA repair pathways play a critical role in cellular homeostasis by repairing DNA damage induced by endogenous processes and xenobiotics. Isogenic chicken DT40 cell lines deficient in different DNA repair pathways can be used to identify genotoxic compounds and aid in characterizing the nature of the DNA damage induced. Two DNA repair-deficient cell lines with disrupted genes, Rad54/Ku70 or Rev3, were used to screen the Tox21 10K compound library. Possible genotoxicity was based on the presence of a significant increase in cytotoxicity in one or more of the DNA repair-deficient cell lines compared to that observed in the parental DNA repair-proficient cell line. CellTiter Glo viability assay (Promega, Madison, WI) was used to measure cell viability in these cells after compound treatment. This assay includes the data from the Rev3 mutant cell line.
# Tox21 Assay Protocol Summary:
# 300 DT40 mutant cells in 5 uL/well were dispensed into white, solid-bottom 1536-well plates using a Multidrop Combi (ThermoFisher Scientific, Waltham, MA) dispenser. After the assay plates were incubated at 37 C/5% CO2 for approximately 0.5 hour, 23 nL of compounds dissolved in DMSO, positive controls or DMSO only was transferred into the assay plate by a pintool work station (Kalypsys, San Diego, CA). The assay plates were incubated at 37 C/5% CO2 for 40 hours. After 5 uL per well of CellTiter-Glo reagent was added into each well of the assay plates, the plates were incubated for 30 min at room temperature and the luminescence intensity of the plates was measured using a ViewLux (PerkinElmer, Shelton, CT) plate reader.
# Potency is read from the fitted curve at half-maximal effect.
row,SMILES,Potency
1,CC(C)OC(=O)CCC(=O)OC(C)C,inactive
2,N#CCC(=O)NN,inactive
3,CCC(C)OC(C)CC (stereo not given),inactive
4,CNCCS(=O)(=O)O,inactive
5,OCC1CCC(CO)CC1 (stereo not given),inactive
6,C=CCN1C[C@H](C(=O)N(CCCN(C)C)C(=O)NCC)C[C@@H]2c3cccc4[nH]cc(c34)C[C@H]21,inactive
7,CC(O)CC(C)O (stereo not given),inactive
8,Nc1nnnn1-c1ccccc1,inactive
9,O=C1OCCO1,inactive
10,CN(C)CCN(C)CCO,inactive
11,CN(C)CC/C=C1/c2ccccc2COc2ccc(CC(=O)O)cc21,inactive
12,CC/C(C)=N\O[Si](C)(O/N=C(\C)CC)O/N=C(\C)CC,inactive
13,C/C=C(\C)C(=O)OCCc1ccccc1,inactive
14,CN(C)CCCO[C@@H]1[C@H]2OC(C)(C)O[C@H]2O[C@@H]1C(O)CO (stereo not given in full),inactive
15,CC(CO)(CO)CO,inactive
16,c1ccc(B(c2ccccc2)c2ccccc2)cc1,inactive
17,CCCC(CC)c1ccccc1 (stereo not given),inactive
18,O=S(=O)(O)c1ccc2c(N=Nc3ccc(S(=O)(=O)O)c4ccccc34)c(O)c(S(=O)(=O)O)cc2c1,inactive
19,CC1=NN(c2ccc(S(=O)(=O)O)cc2)C(=O)C1,inactive
20,CCCCOCC(C)O (stereo not given),inactive

row,SMILES,Potency
1,C=C(C)[C@@H]1CC=C(C)CC1,68.6 µM (active)
2,O=C(O)[C@H](O)c1ccccc1,inactive
3,CCCCCCCCCCCCCCC(=O)NC(CO)CCCCCCCCCCCCCC (stereo not given),inactive
4,COc1c2occc2c(OC)c2c(=O)cc(C)oc12,inactive
5,CCC/C=C(\C=O)CC,inactive
6,COC(C)(OC)OC,inactive
7,C=CC/C=C/C,inactive
8,Cc1c(N)cccc1Cl,inactive
9,CCCCOCCOC(=O)COc1ccc(Cl)cc1Cl,inactive
10,CCn1cc(C(=O)O)c(=O)c2cnc(N3CCCC3)nc21,inactive
11,C=CCSSCCC,inactive
12,N#Cc1cscn1,inactive
13,CCCCCCCCCCOC(C)=O,inactive
14,C[Si]1(C)O[Si](C)(C)O[Si](C)(C)O[Si](C)(C)O[Si](C)(C)O1,inactive
15,NC(=O)[C@@H]1CSSCCC(=O)N[C@@H](CCCCN=C(N)N)C(=O)NCC(=O)N[C@@H](CC(=O)O)C(=O)N[C@@H](Cc2c[nH]c3ccccc23)C(=O)N2CCC[C@H]2C(=O)N1 ([Mpa][hArg]GDWPC-NH2; disulfide 1-7),inactive
16,Cc1c(Cl)cccc1Cl,inactive
17,CC(C)(CO)C(O)C(=O)NCCCO (stereo not given),inactive
18,CC(C)(C)NC[C@H](O)COc1cccc2c1CCCC2=O,inactive
19,CC(=O)C(C)O (stereo not given),inactive
20,CCC(=O)c1c(O)cc(O)cc1O,inactive
